Among the data in PubChem BioAssay (NCI) are growth values, retold here.

Some test systems named below: SK-MEL-2 melanoma; EKVX NSCLC; SN12C renal; UO-31 renal; TK-10 renal; ACHN renal; CAKI-1 renal; A498 renal; CCRF-CEM leukemia; MOLT-4 leukemia; RPMI-8226 leukemia; OVCAR-8 ovarian; OVCAR-5 ovarian; OVCAR-4 ovarian; SK-OV-3 ovarian; IGROV1 ovarian; OVCAR-3 ovarian; HS 578T breast; NCI/ADR-RES ovarian.
What all share (assay): NCI-60 one-dose screen, 48 h (100 = growth as untreated, 0 = no growth, -100 = all killed)
Settings in all cases: 10 µM unless noted

SMILES strings stand for the structures. Compounds without any hit were thinned out: in the full panel of roughly 83,000, 20% have a hit.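 Testing used 96-well plates and a 48-hour single-concentration exposure. Example: -40 means 40% of the starting cells died.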 A number with no mark means an inactive call. Activity calls are given as the source filed them. The calls were made as follows: active = growth percent below 10; inactive = the rest.

On to `Brc1ccc2[nH]cc(-c3nc(-c4c[nH]c5ccncc45)cs3)c2c1`, for which the growth is -46.8% (active) in the assay with SK-MEL-2 melanoma; -67.7% (active) in the assay on EKVX NSCLC; -85.6% (active) with SN12C renal; -83.9% (active) in the assay on UO-31 renal; -53% (active) in the assay with TK-10 renal; -95.5% (active) with ACHN renal. The growth is -92.6% (active) in the assay on CAKI-1 renal; 55.9% in the assay on A498 renal; -23.3% (active) with CCRF-CEM leukemia; -58.4% (active) in the assay on MOLT-4 leukemia; -23.4% (active) in the assay with RPMI-8226 leukemia; -64.5% (active) with OVCAR-8 ovarian. In addition, the growth in the assay on OVCAR-5 ovarian is 38.9%; in the assay on OVCAR-4 ovarian it was -77.8% (active); in the assay on SK-OV-3 ovarian it was 87.6%; with IGROV1 ovarian it was -86.5% (active); with OVCAR-3 ovarian, -91.6% (active); with HS 578T breast, -48.4% (active). For the same molecule, the growth with NCI/ADR-RES ovarian is 14.1%.
Turning to `O=C(Oc1cccc2ccccc12)Oc1cccc2ccccc12`, the growth was 104% in the assay on SK-MEL-2 melanoma; 88.3% in the assay with EKVX NSCLC; 97.2% in the assay with SN12C renal; 55% with UO-31 renal; 139% with TK-10 renal; 98% with ACHN renal. Further, the growth in the assay with CAKI-1 renal was 86.8%; with A498 renal it was 107%; in the assay on CCRF-CEM leukemia, 88.7%; in the assay with MOLT-4 leukemia, 93.2%; in the assay on RPMI-8226 leukemia, 113%; in the assay with OVCAR-8 ovarian, 107%. The growth with OVCAR-5 ovarian is 103%; with OVCAR-4 ovarian it was 113%; with SK-OV-3 ovarian, 102%; in the assay with IGROV1 ovarian, 73.6%; in the assay with OVCAR-3 ovarian, 79.4%; in the assay with HS 578T breast it was 106%. In the assay on NCI/ADR-RES ovarian, the growth was 103%.
On to `COc1c(C2CC(=O)Nc3c2c(C)nn3-c2nc3ccccc3[nH]2)cc2c(c1OC)OCO2` (centres undefined), for which the growth with SK-MEL-2 melanoma is 29.6%; with EKVX NSCLC it was 58%; with SN12C renal, 68.8%; in the assay with UO-31 renal, 45.4%; in the assay on TK-10 renal it was 66.9%; with ACHN renal, 55.8%. Further, the growth in the assay on CAKI-1 renal was 71.6%; with A498 renal, 22.6%; with CCRF-CEM leukemia it was 11.3%; in the assay on MOLT-4 leukemia, -12.7% (active); in the assay on RPMI-8226 leukemia, 53.6%; in the assay on OVCAR-8 ovarian, 52%. In addition, the growth with OVCAR-5 ovarian was 105%; in the assay with OVCAR-4 ovarian it was 83.2%; with SK-OV-3 ovarian, 42%; with IGROV1 ovarian it was 48.8%; in the assay with OVCAR-3 ovarian, 36.1%; with HS 578T breast, 28.3%. Also, the growth with NCI/ADR-RES ovarian is 39.8%.
In the case of `C#C[C@]1(O)CC[C@H]2[C@@H]3CC=C4c5sc(Nc6cc(F)ccc6F)nc5CC[C@]4(C)[C@H]3CC[C@@]21C`, the growth was -6.68% (active) with SK-MEL-2 melanoma; 23.9% in the assay on EKVX NSCLC; -43.1% (active) in the assay with SN12C renal; -98.3% (active) in the assay with UO-31 renal; 18.5% with TK-10 renal; -68.2% (active) in the assay with ACHN renal. Further, the growth with CAKI-1 renal is -31.5% (active); with A498 renal, -13.4% (active); in the assay on CCRF-CEM leukemia, 4.58% (active); in the assay with MOLT-4 leukemia, 6.12% (active); in the assay on RPMI-8226 leukemia it was -28.3% (active); with OVCAR-8 ovarian, 18.4%. For the same molecule, the growth with OVCAR-5 ovarian was 2.88% (active); with OVCAR-4 ovarian it was 23%; in the assay with SK-OV-3 ovarian, -1.09% (active); in the assay on IGROV1 ovarian it was -33.5% (active); in the assay on OVCAR-3 ovarian it was -22.7% (active); in the assay on HS 578T breast it was -10.8% (active). Besides, the growth in the assay with NCI/ADR-RES ovarian is 7.49% (active).
With `CCN1C(=O)N(CC)C2Nn3c(s/c(=C4\C(=O)N(CCC(C)C)c5ccccc54)c3=O)=NC21` (centres undefined), the growth in the assay with SK-MEL-2 melanoma was 87.7%; in the assay with EKVX NSCLC, 67.1%; with SN12C renal, 89.3%; in the assay with UO-31 renal it was 54.3%; in the assay on TK-10 renal it was 38.3%; in the assay with ACHN renal, 67.6%. The growth in the assay on CAKI-1 renal is 51.3%; in the assay on A498 renal, 72.9%; in the assay with CCRF-CEM leukemia it was 57.1%; with MOLT-4 leukemia, 85.5%; with RPMI-8226 leukemia, 73.7%; in the assay with OVCAR-8 ovarian, 86%. Further, the growth with OVCAR-5 ovarian is 102%; with OVCAR-4 ovarian, 63.5%; with SK-OV-3 ovarian, 98.7%; in the assay on IGROV1 ovarian, 63.8%; in the assay with OVCAR-3 ovarian, 75.8%; in the assay with HS 578T breast, 81.4%. Further, the growth in the assay on NCI/ADR-RES ovarian was 57.8%.
In the case of `Oc1ccc(Cl)cc1Cc1cc(Cl)cc(Cl)c1O`, the growth with SK-MEL-2 melanoma is 37.4%; in the assay with EKVX NSCLC, 35.6%; in the assay on SN12C renal it was 20.4%; in the assay with UO-31 renal it was 44.8%; in the assay on TK-10 renal, 79.5%; in the assay on ACHN renal it was 27.9%. The growth was 49.6% with CAKI-1 renal; 85.9% with A498 renal; 19.5% with CCRF-CEM leukemia; 19.2% in the assay with MOLT-4 leukemia; 0.811% (active) with RPMI-8226 leukemia; 73.4% in the assay on OVCAR-8 ovarian. The growth in the assay on OVCAR-5 ovarian was 92.3%; in the assay on OVCAR-4 ovarian, 17.5%; in the assay with SK-OV-3 ovarian it was 70.8%; in the assay with IGROV1 ovarian it was 66%; in the assay with OVCAR-3 ovarian it was -8.34% (active); in the assay on HS 578T breast, -14.8% (active). Further, the growth with NCI/ADR-RES ovarian is 24.6%.
Take `CC(=O)OC[C@H]1OC(Sc2sc(C(=O)c3ccc(Cl)cc3)c(N)c2-c2nc3ccccc3s2)[C@H](OC(C)=O)[C@@H](OC(C)=O)[C@@H]1OC(C)=O` (some centres undefined): the growth was 104% in the assay with SK-MEL-2 melanoma; 80.4% with EKVX NSCLC; 54.7% in the assay on SN12C renal; 79.4% with UO-31 renal; 134% with TK-10 renal; 67.4% in the assay with ACHN renal. Besides, the growth in the assay on CAKI-1 renal was 77.1%; in the assay on A498 renal, 87.8%; in the assay on CCRF-CEM leukemia, 70.9%; with MOLT-4 leukemia it was 97%; with RPMI-8226 leukemia it was 73%; in the assay on OVCAR-8 ovarian it was 72.6%. Also, the growth in the assay on OVCAR-5 ovarian was 87.3%; in the assay on OVCAR-4 ovarian it was 52.5%; in the assay with SK-OV-3 ovarian, 90.5%; in the assay with IGROV1 ovarian, 70.9%; with OVCAR-3 ovarian it was 103%; in the assay with HS 578T breast, 71.4%. For the same molecule, the growth with NCI/ADR-RES ovarian is 78.7%.
Take `COc1ccc(-n2c(N)c(-c3nc4ccccc4[nH]3)cc(C#N)c2=O)cc1`: the growth is 105% in the assay on SK-MEL-2 melanoma; 79.1% in the assay on EKVX NSCLC; 85% in the assay with SN12C renal; 77.8% in the assay on UO-31 renal; 103% in the assay with TK-10 renal; 75.9% in the assay on ACHN renal. The growth in the assay on CAKI-1 renal was 92.3%; with A498 renal it was 64%; in the assay with CCRF-CEM leukemia, 98.3%; with MOLT-4 leukemia, 99.3%; in the assay with RPMI-8226 leukemia it was 92.3%; in the assay with OVCAR-8 ovarian it was 69.8%. Moreover, the growth with OVCAR-5 ovarian was 99%; with OVCAR-4 ovarian, 77.5%; in the assay with SK-OV-3 ovarian, 111%; in the assay with IGROV1 ovarian, 103%; in the assay on OVCAR-3 ovarian it was 107%; with HS 578T breast it was 50.1%. For the same molecule, the growth with NCI/ADR-RES ovarian was 77.8%.
For the molecule `CN(C)c1ccc(/C=N\Nc2cc(=O)[nH]c3ccc(Cl)cc23)cc1`, the growth with SK-MEL-2 melanoma is 91.2%; in the assay on EKVX NSCLC it was 85.7%; with SN12C renal, 104%; with UO-31 renal, 67.9%; in the assay with TK-10 renal it was 127%; in the assay on ACHN renal, 95.2%. Moreover, the growth in the assay on CAKI-1 renal is 90.9%; in the assay with A498 renal, 123%; in the assay on CCRF-CEM leukemia, 95.4%; in the assay with MOLT-4 leukemia, 87.1%; in the assay with RPMI-8226 leukemia, 93.2%; in the assay with OVCAR-8 ovarian, 93.4%. The growth was 101% in the assay on OVCAR-5 ovarian; 121% with OVCAR-4 ovarian; 82.9% with SK-OV-3 ovarian; 75.3% in the assay on IGROV1 ovarian; 108% in the assay with OVCAR-3 ovarian; 82.8% in the assay with HS 578T breast. Besides, the growth in the assay on NCI/ADR-RES ovarian is 99.8%.
In the case of `Cc1onc2c(-c3ccccc3)n[nH]c(=O)c12`, the growth with SK-MEL-2 melanoma is 135%; with EKVX NSCLC it was 62.8%; in the assay on SN12C renal, 101%; with UO-31 renal, 106%; with TK-10 renal, 78.9%; in the assay on ACHN renal, 107%. In addition, the growth in the assay on CAKI-1 renal was 74.1%; with A498 renal it was 90.2%; in the assay on CCRF-CEM leukemia it was 106%; in the assay on MOLT-4 leukemia, 76%; with RPMI-8226 leukemia it was 107%; in the assay on OVCAR-8 ovarian, 116%. For the same molecule, the growth with OVCAR-5 ovarian was 98.8%; in the assay on OVCAR-4 ovarian, 108%; in the assay on SK-OV-3 ovarian it was 87.1%; with IGROV1 ovarian, 140%; in the assay with OVCAR-3 ovarian it was 106%; in the assay on HS 578T breast, 127%. In addition, the growth in the assay on NCI/ADR-RES ovarian is 106%.
On to `OC(COc1ccccc1Cl)CN1CCN(c2cccc(Cl)c2)CC1` (centres undefined), for which the growth with SK-MEL-2 melanoma is 106%; in the assay with EKVX NSCLC, 119%; in the assay on SN12C renal it was 104%; in the assay with UO-31 renal it was 83.1%; in the assay on TK-10 renal it was 107%; in the assay on ACHN renal it was 101%. Besides, the growth with CAKI-1 renal is 99.1%; in the assay on A498 renal it was 108%; in the assay with CCRF-CEM leukemia, 113%; with MOLT-4 leukemia, 107%; with RPMI-8226 leukemia, 115%; in the assay on OVCAR-8 ovarian, 91.9%. Further, the growth in the assay on OVCAR-5 ovarian is 97.8%; in the assay with OVCAR-4 ovarian, 110%; with SK-OV-3 ovarian, 109%; in the assay on IGROV1 ovarian it was 122%; in the assay on OVCAR-3 ovarian, 113%; in the assay on HS 578T breast it was 112%. Moreover, the growth with NCI/ADR-RES ovarian was 113%.
